The text below walks through data of article PMC7862700, “An all-to-all approach to the identification of sequence-specific readers for epigenetic DNA modifications on cytosine”.

Holding throughout (test): DAPPL (digital affinity profiling via proximity ligation, sequencing); 10 mM Tris-HCl pH 7.5, 50 mM NaCl, 1 mM DTT, 4% glycerol, room temperature, 30 min; GST-TFs on glutathione beads, 16-mer random dsDNA library, 0.1% formaldehyde crosslink after washing; high values mean tight binding
Holding throughout (conditions): protein: recombinant; tags: N-terminal GST; dsDNA, one strand shown

In test [1] the target is T1, ELK4 (Homo sapiens, UniProt P28324-2 1-405).
T1 sequence: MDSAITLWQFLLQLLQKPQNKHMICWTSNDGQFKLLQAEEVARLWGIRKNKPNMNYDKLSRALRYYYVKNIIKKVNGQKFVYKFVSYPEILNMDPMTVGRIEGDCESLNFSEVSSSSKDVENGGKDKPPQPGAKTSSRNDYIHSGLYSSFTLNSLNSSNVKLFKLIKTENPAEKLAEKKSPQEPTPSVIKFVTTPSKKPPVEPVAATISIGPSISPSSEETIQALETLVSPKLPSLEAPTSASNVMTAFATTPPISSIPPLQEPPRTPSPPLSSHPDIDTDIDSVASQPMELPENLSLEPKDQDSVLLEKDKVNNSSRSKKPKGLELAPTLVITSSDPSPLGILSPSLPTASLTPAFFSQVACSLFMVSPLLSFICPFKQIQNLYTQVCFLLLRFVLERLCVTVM
Put shortly: (§1)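 Binding signal is given per hexamer as its read frequency for a factor divided by its frequency in the tag-only sample. GST-fused human transcription factors were expressed in yeast, captured on glutathione beads, barcoded with DNA and pooled with that sample, then incubated with 200 nmole of a 16-mer random double-stranded DNA library in Tris/NaCl/DTT/glycerol buffer for 30 min at room temperature. The pools were then washed, crosslinked, proximity-ligated, amplified by PCR and sequenced on an Illumina NextSeq500.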

Test [2] has as its target SPI1 (Homo sapiens, UniProt P17947 1-270). Summed up:
as §1

For test [3], the target named is SPIB (Homo sapiens, UniProt Q01892 1-262). Summed up: as §1
Sequence of SPIB (Q01892 whole entry): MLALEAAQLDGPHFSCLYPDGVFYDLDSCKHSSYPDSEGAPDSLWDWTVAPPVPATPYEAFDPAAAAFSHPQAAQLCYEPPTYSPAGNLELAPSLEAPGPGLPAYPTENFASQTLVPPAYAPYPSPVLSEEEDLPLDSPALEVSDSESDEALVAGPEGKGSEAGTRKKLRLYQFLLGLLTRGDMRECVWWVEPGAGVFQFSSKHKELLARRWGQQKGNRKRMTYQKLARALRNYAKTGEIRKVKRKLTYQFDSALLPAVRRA
In test [4] the target is T2, FEV (Homo sapiens, UniProt Q99581 1-238).
T2 sequence: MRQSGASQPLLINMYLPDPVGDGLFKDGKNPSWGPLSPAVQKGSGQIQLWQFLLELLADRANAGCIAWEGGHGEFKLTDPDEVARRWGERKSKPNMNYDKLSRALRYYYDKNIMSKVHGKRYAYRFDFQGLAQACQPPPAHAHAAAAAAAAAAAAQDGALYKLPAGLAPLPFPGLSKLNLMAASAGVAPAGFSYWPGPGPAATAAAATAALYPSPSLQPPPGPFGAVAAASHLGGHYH
Summed up: as §1

Test [5] has as its target ELF4 (Homo sapiens, UniProt Q99607 1-663). Summed up: as §1
Test [6] deals with T3, ETV2 (Homo sapiens, UniProt O00321 1-342).
T3 sequence: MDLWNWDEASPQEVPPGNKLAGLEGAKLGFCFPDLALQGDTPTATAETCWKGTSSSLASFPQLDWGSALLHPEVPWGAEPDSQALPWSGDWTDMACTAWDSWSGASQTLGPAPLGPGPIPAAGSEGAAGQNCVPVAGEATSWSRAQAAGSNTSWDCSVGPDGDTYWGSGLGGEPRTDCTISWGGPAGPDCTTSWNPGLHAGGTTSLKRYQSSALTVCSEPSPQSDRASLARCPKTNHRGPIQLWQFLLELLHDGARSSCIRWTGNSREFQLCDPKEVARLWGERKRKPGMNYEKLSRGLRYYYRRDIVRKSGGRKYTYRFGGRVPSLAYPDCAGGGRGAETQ
Summed up:
as §1

For test [7], the target named is T4, ERF (Homo sapiens, UniProt P50548 1-548).
T4 sequence: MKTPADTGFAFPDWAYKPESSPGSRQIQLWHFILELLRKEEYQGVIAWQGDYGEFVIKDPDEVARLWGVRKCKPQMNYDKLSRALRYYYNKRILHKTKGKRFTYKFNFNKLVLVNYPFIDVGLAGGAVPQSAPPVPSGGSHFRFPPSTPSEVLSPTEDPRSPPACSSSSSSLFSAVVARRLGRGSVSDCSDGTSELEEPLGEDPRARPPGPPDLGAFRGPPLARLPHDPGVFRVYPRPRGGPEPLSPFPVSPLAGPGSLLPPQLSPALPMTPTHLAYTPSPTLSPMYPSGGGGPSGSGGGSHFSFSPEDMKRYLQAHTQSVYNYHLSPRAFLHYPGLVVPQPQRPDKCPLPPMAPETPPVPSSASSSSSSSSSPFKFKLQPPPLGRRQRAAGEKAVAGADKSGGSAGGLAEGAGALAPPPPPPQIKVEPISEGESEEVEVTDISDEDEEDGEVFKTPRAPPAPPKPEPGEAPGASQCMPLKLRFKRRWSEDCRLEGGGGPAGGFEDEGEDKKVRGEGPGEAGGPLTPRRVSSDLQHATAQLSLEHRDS
Summed up: as §1

The target in test [8] is T5, ETS2 (Homo sapiens, UniProt P15036 1-469).
T5 sequence: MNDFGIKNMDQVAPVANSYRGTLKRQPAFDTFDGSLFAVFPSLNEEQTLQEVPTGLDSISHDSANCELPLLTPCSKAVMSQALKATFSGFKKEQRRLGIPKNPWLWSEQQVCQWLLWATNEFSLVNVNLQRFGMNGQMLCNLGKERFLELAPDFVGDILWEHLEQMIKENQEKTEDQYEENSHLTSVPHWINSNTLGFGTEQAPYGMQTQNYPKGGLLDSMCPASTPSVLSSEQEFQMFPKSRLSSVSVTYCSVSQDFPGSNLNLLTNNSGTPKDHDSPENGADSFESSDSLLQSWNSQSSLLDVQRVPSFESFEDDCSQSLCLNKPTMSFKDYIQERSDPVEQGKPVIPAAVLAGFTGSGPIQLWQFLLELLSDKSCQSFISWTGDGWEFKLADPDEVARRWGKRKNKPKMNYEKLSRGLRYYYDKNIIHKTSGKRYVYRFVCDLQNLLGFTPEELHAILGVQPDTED
Put shortly:
as §1

The target in test [9] is T6, GABPA (Homo sapiens, UniProt Q06546 1-454).
T6 sequence: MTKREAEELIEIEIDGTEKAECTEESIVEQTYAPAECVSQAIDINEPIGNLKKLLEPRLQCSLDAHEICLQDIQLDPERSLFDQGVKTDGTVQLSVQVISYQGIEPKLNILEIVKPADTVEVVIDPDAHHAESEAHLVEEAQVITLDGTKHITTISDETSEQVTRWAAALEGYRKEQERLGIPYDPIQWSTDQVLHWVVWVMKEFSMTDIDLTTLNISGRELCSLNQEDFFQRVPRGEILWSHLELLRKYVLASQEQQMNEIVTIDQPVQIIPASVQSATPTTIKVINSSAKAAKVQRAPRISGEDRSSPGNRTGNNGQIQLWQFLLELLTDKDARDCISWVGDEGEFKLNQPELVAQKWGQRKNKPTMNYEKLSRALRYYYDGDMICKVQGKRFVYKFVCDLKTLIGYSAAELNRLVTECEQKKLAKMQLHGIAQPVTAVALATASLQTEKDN
Summed up: as §1

Test [10] addresses T7, EHF (Homo sapiens, UniProt Q9NZC4 1-300).
T7 sequence: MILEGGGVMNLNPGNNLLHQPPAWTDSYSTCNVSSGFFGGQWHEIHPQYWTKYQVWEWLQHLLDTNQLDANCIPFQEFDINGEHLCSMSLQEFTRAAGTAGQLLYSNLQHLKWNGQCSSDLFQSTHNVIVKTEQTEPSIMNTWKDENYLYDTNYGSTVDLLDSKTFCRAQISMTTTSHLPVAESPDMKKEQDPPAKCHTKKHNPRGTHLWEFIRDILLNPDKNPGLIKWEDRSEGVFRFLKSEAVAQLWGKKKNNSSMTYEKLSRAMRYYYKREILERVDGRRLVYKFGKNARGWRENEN
Put shortly: as §1

Test [11] concerns the target T8, ELK3 (Homo sapiens, UniProt P41970 1-407).
T8 sequence: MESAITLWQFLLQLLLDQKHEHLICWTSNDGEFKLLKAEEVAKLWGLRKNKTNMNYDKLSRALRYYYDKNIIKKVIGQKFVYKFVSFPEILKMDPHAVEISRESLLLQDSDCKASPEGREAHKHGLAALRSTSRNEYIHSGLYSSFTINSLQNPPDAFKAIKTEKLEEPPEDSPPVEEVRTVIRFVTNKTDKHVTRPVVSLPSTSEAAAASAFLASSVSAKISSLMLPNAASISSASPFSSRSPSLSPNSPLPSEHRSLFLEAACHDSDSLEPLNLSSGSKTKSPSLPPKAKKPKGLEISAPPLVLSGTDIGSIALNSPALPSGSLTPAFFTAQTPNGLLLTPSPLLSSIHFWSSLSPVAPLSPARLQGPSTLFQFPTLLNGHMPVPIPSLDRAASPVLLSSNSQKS
Summed up:
as §1

Test [12] addresses T9, ETV7 (Homo sapiens, UniProt Q9Y603 1-341).
T9 sequence: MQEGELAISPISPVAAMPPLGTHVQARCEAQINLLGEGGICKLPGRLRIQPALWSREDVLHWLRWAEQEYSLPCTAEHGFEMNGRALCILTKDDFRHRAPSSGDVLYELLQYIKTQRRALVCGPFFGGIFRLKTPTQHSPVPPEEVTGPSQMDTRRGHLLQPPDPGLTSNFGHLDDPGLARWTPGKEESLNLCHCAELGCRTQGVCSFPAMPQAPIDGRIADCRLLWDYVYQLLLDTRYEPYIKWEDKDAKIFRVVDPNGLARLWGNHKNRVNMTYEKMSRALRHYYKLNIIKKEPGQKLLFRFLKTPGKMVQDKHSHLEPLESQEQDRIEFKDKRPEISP
Summed up: as §1

Test [13] has as its target T10, ELK1 (Homo sapiens, UniProt P19419 1-428).
T10 sequence: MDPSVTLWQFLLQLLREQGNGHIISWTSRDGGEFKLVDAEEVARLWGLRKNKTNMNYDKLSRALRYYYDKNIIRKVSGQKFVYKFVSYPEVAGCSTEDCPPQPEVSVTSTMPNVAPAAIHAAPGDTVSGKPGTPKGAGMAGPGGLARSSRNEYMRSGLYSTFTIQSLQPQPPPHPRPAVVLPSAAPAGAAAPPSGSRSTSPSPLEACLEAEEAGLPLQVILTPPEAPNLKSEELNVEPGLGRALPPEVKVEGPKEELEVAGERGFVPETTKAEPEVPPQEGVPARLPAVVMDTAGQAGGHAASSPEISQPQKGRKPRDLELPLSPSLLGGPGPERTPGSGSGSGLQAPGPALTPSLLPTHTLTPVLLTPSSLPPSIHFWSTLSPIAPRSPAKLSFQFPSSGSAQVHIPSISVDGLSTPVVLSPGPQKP
Put shortly:
as §1

The target in test [14] is ETV6 (Homo sapiens, UniProt P41212 1-452). Summed up: as §1
Sequence of ETV6 (P41212 whole entry): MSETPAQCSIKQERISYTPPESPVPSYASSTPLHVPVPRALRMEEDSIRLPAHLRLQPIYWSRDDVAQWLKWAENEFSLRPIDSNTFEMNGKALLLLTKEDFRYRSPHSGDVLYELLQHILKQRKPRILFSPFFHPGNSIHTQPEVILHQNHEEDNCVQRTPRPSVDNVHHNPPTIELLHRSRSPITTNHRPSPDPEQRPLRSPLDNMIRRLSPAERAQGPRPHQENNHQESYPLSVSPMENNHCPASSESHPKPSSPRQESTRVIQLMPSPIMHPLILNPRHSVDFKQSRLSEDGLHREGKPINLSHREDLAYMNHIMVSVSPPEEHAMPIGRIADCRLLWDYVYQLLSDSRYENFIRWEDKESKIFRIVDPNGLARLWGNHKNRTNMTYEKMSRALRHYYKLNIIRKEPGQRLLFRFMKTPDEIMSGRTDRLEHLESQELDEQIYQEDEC

Sequence of ELF4 (Q99607 whole entry): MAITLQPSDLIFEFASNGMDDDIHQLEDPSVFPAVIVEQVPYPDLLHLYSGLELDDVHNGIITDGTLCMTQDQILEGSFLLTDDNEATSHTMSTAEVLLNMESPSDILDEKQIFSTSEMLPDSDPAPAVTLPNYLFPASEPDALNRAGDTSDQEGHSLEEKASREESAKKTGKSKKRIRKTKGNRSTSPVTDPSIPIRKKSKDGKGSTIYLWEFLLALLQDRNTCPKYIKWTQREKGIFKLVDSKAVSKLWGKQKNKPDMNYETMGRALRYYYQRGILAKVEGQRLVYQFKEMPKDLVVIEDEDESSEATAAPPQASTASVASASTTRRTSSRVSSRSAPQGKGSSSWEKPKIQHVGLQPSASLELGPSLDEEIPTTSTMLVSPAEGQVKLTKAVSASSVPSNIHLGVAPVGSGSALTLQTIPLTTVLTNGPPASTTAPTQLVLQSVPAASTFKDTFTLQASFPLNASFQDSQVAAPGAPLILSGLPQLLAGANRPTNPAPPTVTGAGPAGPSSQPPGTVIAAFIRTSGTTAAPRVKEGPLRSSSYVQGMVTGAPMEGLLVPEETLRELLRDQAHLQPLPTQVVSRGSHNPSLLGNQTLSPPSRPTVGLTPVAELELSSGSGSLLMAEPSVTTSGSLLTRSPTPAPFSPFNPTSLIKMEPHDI

For CTGTGT, in test [1], the binding signal was 1.04 fold enrichment (6-mer frequency, TF over GST control).

For GTTAGC, the binding signal in test [2] is 1.01 fold enrichment (6-mer frequency, TF over GST control); in test [3] it was 1 fold enrichment (6-mer frequency, TF over GST control); in test [4], 1 fold enrichment (6-mer frequency, TF over GST control); in test [5], 1.06 fold enrichment (6-mer frequency, TF over GST control); in test [6], 1.17 fold enrichment (6-mer frequency, TF over GST control); in [7], 1.02 fold enrichment (6-mer frequency, TF over GST control). Besides, the binding signal in test [8] was 1.01 fold enrichment (6-mer frequency, TF over GST control).

With GCATAC, the binding signal in test [9] was 1.01 fold enrichment (6-mer frequency, TF over GST control); in [10] it was 1.01 fold enrichment (6-mer frequency, TF over GST control); in test [11] it was 1.05 fold enrichment (6-mer frequency, TF over GST control); in test [5], 1.01 fold enrichment (6-mer frequency, TF over GST control); in [12], 1 fold enrichment (6-mer frequency, TF over GST control).

For the sequence GCAAGC, the binding signal in test [1] is 1.07 fold enrichment (6-mer frequency, TF over GST control).

For the sequence GCAACA, the binding signal is 1.03 fold enrichment (6-mer frequency, TF over GST control) in test [13]; 1.08 fold enrichment (6-mer frequency, TF over GST control) in test [9]; 1.06 fold enrichment (6-mer frequency, TF over GST control) in test [5]; 1.08 fold enrichment (6-mer frequency, TF over GST control) in test [1]; 1.03 fold enrichment (6-mer frequency, TF over GST control) in test [6]; 1.01 fold enrichment (6-mer frequency, TF over GST control) in test [7]. In addition, the binding signal in [14] was 1.03 fold enrichment (6-mer frequency, TF over GST control).
